OvCa metastasis: Primary qHTS assay for Inhibitors of ovarian cancer metastasis using an organotypic tumor microenvironment (TME) model | SKOV3ip1-GFP adhesion/invasion on 3D omental model, fluorescence | Potency, µM (series often up to 45.8 µM), usual class: inhibitors | hit rate 0.1% among 46,000 | AID 1963576, 2024; further: nearly all actives have a fitted effect of over 65% in size
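Adhesion/invasion was scored as fixed GFP-labeled SKOV3ip1 cell counts (488/509 nm), normalized to DMSO and tomatine controls. Cancer cells in serum-free medium, with four compound doses (0.36-46 umol/L), sat 2 hr at RT then 16 hr at 37 C on a 48 hr fibroblast/mesothelial/ECM culture.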
p53null 39C tox: qHTS Screen for Compounds that Selectively Target Cancer Cells with p53 Mutations: Cytotoxicity of p53 Null Cells at the Nonpermissive Temperature. H1299 p53-null (neo) cells, 39C, ATPlite viability, 24 h. Potency, µM (titrated, usually from 46.1 µM), most hits filed as cytotoxic. hit rate 0.97% among 55,000. AID 904, 2007; further: nearly all actives have a fitted effect of over 50% in size
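Concentration-response (up to 46 uM) was run for 24 h at the nonpermissive 39C on H1299-p53A138V or H1299-neo cells. ATP content was measured with ATPlite luminescence. AC50 values were Hill-modeled after normalizing between DMSO and 100 uM tamoxifen killing.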
S16 F2sN tox: Cell viability qHTS assay in S16 Pmp22-F2sN cells | S16 Pmp22-F2sN Schwann cells viability, CellTiter-Glo, 24 h | Potency, µM (titrated, usually from 57.5 µM), hits mostly cytotoxic | hit rate 0.48% among 43,000 | AID 1508642, 2021; further: nearly all actives have a fitted effect of over 65% in size
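Seed 500-1,000 S16 Pmp22-F2sN cells per well in phenol-red-free DMEM with 10% heat-inactivated FBS; pin-add 23 nL compound; incubate 24 h at 37C; add CellTiter-Glo, wait 15 min protected from light; read luminescence.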
p53null 32C tox: qHTS Screen for Compounds that Selectively Target Cancer Cells with p53 Mutations: Cytotoxicity of p53 Null Cells at the Permissive Temperature; hit rate 0.62% among 55,000; Potency, µM (top dose mostly 46.1 µM), hits mostly cytotoxic; H1299-neo p53 null cells, ATP luminescence, 24 h, 32C; AID 903, 2007; further: nearly all actives have a fitted effect of over 55% in size
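Overnight 37C seeding (600 cells/well) of H1299-neo preceded a 24 hr, 32C exposure to compounds up to 46 uM. ATP levels, read by luminescence after 20 min at RT, indicated surviving cells.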
PMP22 txn: Cell-based coincidence reporter assay to measure PMP22 gene transcription in S16 Pmp22-F2sN cells - Primary screen. S16 Pmp22-F2sN Schwann cells (luciferase reporters placed in the Pmp22 gene), FLuc/NLuc coincidence luminescence, 24 h. Potency, µM (doses to about 57.5 µM), hits mostly inhibitors. hit rate 2% among 43,000; active means clear falling dose curves in both reporters; inconclusive means both reporters move, but less clearly or upward; inactive means either reporter flat; the % is the NLuc reporter signal
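Rat S16 Pmp22-F2sN cells, 500-1,000/well in phenol red-free DMEM + 10% FBS, compound-treated 24 h (37C, 5% CO2). Luminescence: FLuc read, Stop&Glo added, NLuc read.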
mTORC1 inh: Acumen qHTS Assay for Inhibitors of the mTORC1 Signaling Pathway in MEF (Tsc2-/-, p53-/-) Cells: Sytravon. Potency, µM (top dose mostly 38.3 µM), actives largely listed as inhibitors. Tsc2-/- p53-/- MEF, phospho-rpS6 immunofluorescence/PI, 24 h. hit rate 0.78% among 44,000. AID 493208, 2011; further: nearly all actives have a fitted effect of over 50% in size
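Read-out: phospho-S6 Alexa-488 intensity over PI intensity per well, scored as % active cells using thresholds from rapamycin (7.5 nM) and DMSO controls. Tsc2-/-, p53-/- MEFs exposed to compound for 24 h; PI cell count recorded as viability.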
NLuc sat counter: Biochemical NLuc saturation counterscreen for small molecule modulators of PMP22 gene expression - Nano-Glo assay; hit rate 4% among 690; Potency, µM (top dose mostly 57.5 µM), usual class: inhibitors; Secreted NLuc enzyme (filtered S16 cell medium), Nano-Glo luminescence; shares compounds with PMP22 txn
NLuc Km ctr: Biochemical coelenterazine-based NLuc counterscreen for small molecule modulators of PMP22 gene expression - Km assay; Potency, µM (doses to about 57.5 µM), hits mostly inhibitors; shares compounds with PMP22 txn; secreted NLuc enzyme, coelenterazine luminescence, Km conditions; AID 1508639, 2021; hit rate 5% among 690
FLuc counter: Biochemical FLuc counterscreen for small molecule modulators of PMP22 gene expression; shares compounds with PMP22 txn; 690 tested, under 10 active; Potency, µM (titrated, usually from 57.5 µM), most hits filed as inhibitors; purified P. pyralis FLuc, luminescence, 10 min
Target sequence (P08659 whole entry, looked up): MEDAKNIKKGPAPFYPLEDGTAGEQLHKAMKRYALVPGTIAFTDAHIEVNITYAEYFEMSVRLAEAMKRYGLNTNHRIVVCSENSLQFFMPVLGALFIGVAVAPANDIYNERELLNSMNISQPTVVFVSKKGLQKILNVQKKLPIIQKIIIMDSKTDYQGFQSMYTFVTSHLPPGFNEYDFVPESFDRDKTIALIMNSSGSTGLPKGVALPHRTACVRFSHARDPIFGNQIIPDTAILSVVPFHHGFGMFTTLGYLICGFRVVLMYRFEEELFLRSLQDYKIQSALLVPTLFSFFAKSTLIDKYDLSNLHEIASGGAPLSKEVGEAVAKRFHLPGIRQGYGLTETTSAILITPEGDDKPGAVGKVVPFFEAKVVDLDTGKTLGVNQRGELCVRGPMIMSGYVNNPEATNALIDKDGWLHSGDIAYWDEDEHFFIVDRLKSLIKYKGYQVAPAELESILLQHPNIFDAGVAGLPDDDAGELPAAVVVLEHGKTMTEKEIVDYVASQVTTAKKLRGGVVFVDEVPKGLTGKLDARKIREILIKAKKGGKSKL
S16 viab conf: Cell viability qHTS assay in S16 Pmp22-F2sN cells - Confirmatory screen | Potency, µM (series often up to 57.5 µM), usual class: cytotoxic | S16 Schwann cells viability, CellTiter-Glo ATP luminescence, 24 h | shares compounds with PMP22 txn | hit rate 7% among 690
PMP22 txn conf: Cell-based coincidence reporter assay to measure PMP22 gene transcription in S16 Pmp22-F2sN cells - Confirmatory screen. shares compounds with PMP22 txn. S16 Schwann cells Pmp22-F2sN, dual luciferase, 24 h. Potency, µM (doses to about 57.5 µM), most hits filed as inhibitors. hit rate 22% among 690; active means clear falling dose curves in both reporters; inconclusive means both reporters move, but less clearly or upward; inactive means either reporter flat; the % is the FLuc reporter signal
Large screens that a line does not name were inactive (follow-up assays come after a bar, where shown). In the library only some 3% were active in any assay of this set; here they are far more common. Unless noted, the call rests on the fitted dose curve; in most records, active means well fitted curve in the direction sought with a large enough effect; inconclusive means small, poorly fitted or top-dose-only effect, or another doubt; inactive means no such curve, though single readings can be large; an effect the other way counts as inactive or inconclusive.

CCCN(C(=O)Cn1nc(Cc2ccncc2)c2ccccc2c1=O)c1ccccc1C	PMP22 txn 13µM | NLuc sat counter inconclusive | NLuc Km ctr inconclusive | FLuc counter inactive | S16 viab conf inactive | PMP22 txn conf inconclusive
CCOc1ccc2nc(NC(=O)c3nc(SC(C)C)ncc3Cl)sc2c1	S16 F2sN tox inconclusive, PMP22 txn 18µM | NLuc sat counter inactive | NLuc Km ctr inactive | FLuc counter inactive | S16 viab conf inactive | PMP22 txn conf inconclusive
Cc1ccc(OCc2ccc(-c3nc(C#N)c(N4CCC(C)CC4)o3)o2)cc1	PMP22 txn inconclusive
COc1ccc(Cl)cc1NC(=O)CCS(=O)(=O)c1nc(-c2cccs2)cc(C(F)(F)F)n1	OvCa metastasis inconclusive, p53null 39C tox inconclusive, S16 F2sN tox inconclusive, PMP22 txn 10µM | NLuc sat counter inconclusive | NLuc Km ctr inconclusive | FLuc counter inactive | S16 viab conf inconclusive | PMP22 txn conf 8.9µM
COc1ccc(OCc2ccc(-c3nc(C#N)c(N4CCC(C)CC4)o3)o2)cc1	PMP22 txn 6.7µM | NLuc sat counter inactive | NLuc Km ctr inactive | FLuc counter inactive | S16 viab conf inactive | PMP22 txn conf inactive
COc1ccc(C(=O)CC2(O)C(=O)N(Cc3cccc(C(F)(F)F)c3)c3ccccc32)cc1 (stereo unspecified)	p53null 39C tox inconclusive, S16 F2sN tox inconclusive, PMP22 txn inconclusive, mTORC1 inh inconclusive
COc1ccc(NC(=O)Cn2c(=O)n(-c3cccc(C)c3)c(=O)c3c2c2cc(C)ccc2n3C)cc1Cl	PMP22 txn 15.2µM | NLuc sat counter inactive | NLuc Km ctr inactive | FLuc counter inactive | S16 viab conf inactive | PMP22 txn conf inconclusive
CCn1c(=N)n(CC(O)COc2ccccc2)c2ccccc21 (stereo unspecified)	PMP22 txn inconclusive
COc1ccc(C2c3c(-c4ccccc4O)n[nH]c3C(=O)N2CCc2ccccc2)cc1 (stereo unspecified)	p53null 39C tox inconclusive, S16 F2sN tox inconclusive, PMP22 txn inconclusive, mTORC1 inh inconclusive
O=C1CC(c2cccc(Cl)c2Cl)c2cc3c(cc2N1)OCCO3 (stereo unspecified)	PMP22 txn 16µM | NLuc sat counter inactive | NLuc Km ctr inconclusive | FLuc counter inactive | S16 viab conf inactive | PMP22 txn conf inactive
CC1=C(C(=O)Nc2cc3cn[nH]c3cc2F)C(c2ccc(Cl)cc2F)N=C(c2ccnc(Cl)c2)N1 (stereo unspecified)	none (no result: p53null 39C tox, S16 F2sN tox, p53null 32C tox, PMP22 txn, mTORC1 inh)

Assay outcomes as filed in PubChem BioAssay.
